Measurements as given in PubChem BioAssay AID1851 (National Center for Advancing Translational Sciences (NCATS), 2009).
“And” between values parts separate entries of the source, which are not always exact repeats. Equal entries are not always repeated. The whole screen tested about 16,000 compounds, of which about 2,600 (16%) were called active. Inconclusive results (about 20%) are left out. The call rests on the fitted dose curve; in most records, active means well fitted curve in the direction sought with a large enough effect; inconclusive means small, poorly fitted or top-dose-only effect, or effect the other way; inactive means no such curve, though single readings can be large or run the other way. The list comes from a sample in which actives are over-represented; it also holds similar structures and randomly drawn compounds. The source holds several records for some structures; these can differ, active in one and inactive in another.

Target: Cytochrome P450 2D6 (Homo sapiens) (UniProt P10635)
Sequence (P10635 whole entry, looked up): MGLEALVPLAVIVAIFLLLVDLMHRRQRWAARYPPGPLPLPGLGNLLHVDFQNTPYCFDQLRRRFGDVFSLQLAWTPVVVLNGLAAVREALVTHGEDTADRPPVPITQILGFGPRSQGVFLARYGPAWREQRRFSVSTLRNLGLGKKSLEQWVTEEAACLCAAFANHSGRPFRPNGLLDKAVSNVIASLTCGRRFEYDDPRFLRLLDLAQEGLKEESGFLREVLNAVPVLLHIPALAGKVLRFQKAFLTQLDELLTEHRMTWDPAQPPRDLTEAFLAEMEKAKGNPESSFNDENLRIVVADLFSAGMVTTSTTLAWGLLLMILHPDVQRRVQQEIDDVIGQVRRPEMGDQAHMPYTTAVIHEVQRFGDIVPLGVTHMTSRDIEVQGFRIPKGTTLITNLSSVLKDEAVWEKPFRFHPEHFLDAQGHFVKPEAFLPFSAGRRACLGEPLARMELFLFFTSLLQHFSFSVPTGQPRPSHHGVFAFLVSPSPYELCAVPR
Test: Cytochrome panel assay with activity outcomes
Conditions: recombinant CYP, pro-luciferin dealkylation, luminescence, p450-cyp2d6; series mostly up to 57.1 µM; activity, negative = inhibition: at the top concentration
On the % scale 0 is the no-effect control and ±100 the full control effect.

Compound | activity, negative = inhibition | AC50
CN(C)[C@@H]1C(=O)C(C(N)=O)=C(O)[C@]2(O)C(=O)C3=C(O)c4c(O)cccc4[C@@](C)(O)[C@H]3[C@H](O)[C@@H]12 | 0.652% [at 25.6 µM] (inactive) | 
N[C@@H](CP(=O)(O)O)C(=O)O | -1.79% [at 11.4 µM] (inactive) | 
C=CCN1C(=O)c2ccccc2Sc2ccc(C(=O)N3CCC4(CC3)OCCO4)cc21 | -5.85% (inactive) | 
COc1ccc(OCC(=O)Nc2ccc(Cl)cc2C(=O)c2ccccc2)cc1 |  | inactive
CC[C@@](O)(C(=O)O)c1cc2n(c(=O)c1CO)Cc1cc3ccccc3nc1-2 | 10.4% [at 11.4 µM] (inactive) | 
CCCC[N+]12CCC(CC1)C(C(=O)c1cccs1)C2 (configuration not stated) |  | 0.282 µM (active)
Cn1cnc(CCN)c1 | 10.3% (inactive) | 
NC[C@@H](CC(=O)O)c1ccc(Cl)cc1 |  | inactive
CC(C)CNC(=S)NC1CC2CCCC(C1)N2Cc1ccco1 (configuration not stated) |  | 2 µM (active)
Cc1ncsc1CCCl |  | 12.6 µM (active)
C[C@H](CCC(=O)O)[C@H]1CC[C@]2(C)[C@@H]3C(=O)C[C@H]4C(C)(C)[C@@H](O)CC[C@]4(C)[C@H]3C(=O)C[C@@]12C | -4.73% [at 11.4 µM] (inactive) | 
CO[C@H]1[C@H](O)[C@H](O[C@@H]2[C@H](Oc3cccc4c(O)c5c(=O)oc6ccc(C)c7c(=O)oc(c34)c5c67)O[C@@H](C)[C@H](O)[C@H]2O)O[C@@H](C)[C@@H]1O | 19.6% [at 11.4 µM] (inactive) | 
COCCCN1CCN(c2nnc3n2-c2sc(Br)cc2C(c2ccccc2Cl)=NC3)CC1 | 9.92% (inactive) | 
COc1ccccc1CN1CCCC2(CCN(C(=O)Oc3ccccc3)CC2)C1 |  | 3.98 µM (active)
C[C@@H]1O[C@H](OC2[C@@H](O)[C@H](O)C(O)[C@H](O)[C@H]2O)[C@@H](N)C[C@@H]1N=C(N)C(=O)O (some centres not stated) | 3.95% [at 11.4 µM] (inactive) | 
Cc1ccc(N=Nc2c(O)[nH]c(=O)[nH]c2=O)c([N+](=O)[O-])c1 | -25.8% (inactive) | 
CCOP(=O)(OCC)C(NC(=O)C(Cl)Cl)C(Cl)(Cl)Cl (configuration not stated) | -4.39% (inactive) | 
CCOc1ccc(C2C(C#N)=C(N)Oc3c2c(=O)oc2ccccc32)cc1 (configuration not stated) | -8.83% (inactive) | 
O=C(CCCN1CCC(n2c(=O)[nH]c3ccccc32)CC1)c1ccc(F)cc1 |  | 6.31 µM (active)
O=C(Nc1ccccc1)N1CC2(CCN(C(=O)Oc3ccccc3)CC2)C1 | -0.812% (inactive) | 
CCCN(CCC)[C@@H]1CCc2c(OC)cccc2[C@@H]1C | 5.27% (inactive) | 
CCN1CCC2(CC1)NC(CO)(CO)CO2 | 10.6% (inactive) | 

Compound | activity, negative = inhibition | AC50
Cc1ccc2cc3cc(C(=O)N4CCC5(CC4)OCCO5)oc3nc2c1 | -17.5% (inactive) | 
C[C@H]1[C@H](NC(=O)/C(=N/OC(C)(C)C(=O)O)c2csc(N)n2)C(=O)N1S(=O)(=O)O (stereo in doubt) |  | inactive
CN1CCC2(CC1)CCN(C(=O)Oc1ccccc1)CC2 | -0.504% (inactive) | 
O=c1cc(-c2ccc(O)cc2)oc2c([C@H]3O[C@@H](CO)[C@@H](O)[C@@H](O)[C@@H]3O)c(O)cc(O)c12 | -1.71% [at 25.6 µM] (inactive) | 
CC(=O)O/C(=C1/C[C@H]2[C@@H]3CC=C4C[C@@H](OC(C)=O)CC[C@]4(C)[C@@H]3CC[C@]2(C)C1=O)C(F)(F)F | -5.95% [at 11.4 µM] (inactive) | 
CC(=O)[C@@H]1CC[C@H]2[C@H]3CC[C@H]4C[C@@H](O)CC[C@]4(C)[C@@H]3CC[C@]12C | -4.86% (inactive) | 
CCCCc1nc2ccccc2c(=O)n1-c1ccccc1[N+](=O)[O-] | -22.1% (inactive) | 
COc1ccc(C[C@H]2NC[C@H](O)[C@@H]2OC(C)=O)cc1 |  | 7.94 µM (active)
COc1ccc2[nH]c3c(c2c1)CCN=C3C |  | 0.631 µM (active)
C[C@]12CC[C@H]3c4ccc(O)cc4CC[C@@H]3[C@H]1CC[C@@H]2OC(=O)CCc1ccccc1 | -5.32% [at 11.4 µM] (inactive) | 
CN1C(=O)COc2c(C(=O)N[C@@H]3CN4CCC3CC4)cc(Cl)cc21 | 6.82% (inactive) | 
O=[N+]([O-])c1cc([As](=O)(O)O)ccc1O | -1.12% [at 25.6 µM] (inactive) | 
CC[N+](CC)(CC)CCOc1cccc(OCC[N+](CC)(CC)CC)c1OCC[N+](CC)(CC)CC | 2.95% (inactive) | 
CNC(=O)Oc1ccc2c(c1)[C@@]1(C)CCN(C)[C@@H]1N2C |  | 0.251 µM (active)
Cc1nc(-c2ccc(-c3ccc(C(=O)N4CCc5cc6c(cc54)C4(CCN(C)CC4)CO6)cc3)c(C)c2)no1 |  | 31.6 µM (active)
Cn1c(O)c(C(=N)COc2ccccc2)c(=O)n(C)c1=O | -6.8% (inactive) | 
C[C@@]12CC[C@H]3[C@@H](CCC4=CC(=O)CC[C@]43C)[C@H]1CC[C@H]2C(=O)CO | 10.6% [at 25.6 µM] (inactive) | 
O[C@@H]1[C@@H]2c3cc4c(cc3CN3CCC(=C[C@@H]1O)[C@H]23)OCO4 |  | 3.98 µM (active)
C#C[C@@]1(O)CC[C@@H]2[C@@H]3CCC4=CC(=O)CC[C@@]4(C)[C@H]3CC[C@]21C | 3.54% [at 25.6 µM] (inactive) | 
NS(=O)(=O)C[C-]1C=C[CH]([Sb-]([Cl])([Cl])([Cl])([Cl])[Cl])C=C1.c1ccncc1 (configuration not stated) | 7.69% [at 11.4 µM] (inactive) | 
C/C(=N\OC(=O)NC(C)C)c1sc(-c2ccc(Cl)cc2)nc1C | -20.1% (inactive) | 
Cc1cc(Cc2cc(C)c(N)cc2N)c(N)cc1N | -18.6% [at 11.4 µM] (inactive) | 

Compound | activity, negative = inhibition | AC50
NNC(N)=O | 12.2% (inactive) | 
Cc1ccccc1-c1cncnc1NCCc1cnc[nH]1 |  | 12.6 µM (active)
C[C@@]12CC[C@H](O[C@@H]3O[C@H](CO)[C@@H](O)[C@H](O)[C@@H]3O)C[C@@H]1CC[C@H]1[C@H]2CC[C@@]2(C)[C@@H](C3=CCOC3=O)CC[C@]12O | -0.449% [at 11.4 µM] (inactive) | 
COC(=O)NC/C=C\c1nc(CC/C=C\C(=O)O[C@H]2C[C@H]3CC(=O)O[C@@H](/C=C\CC(C)C)C[C@@H]4CC[C@H](C)[C@H](C[C@@H](OC)C[C@H](C2)O3)O4)co1 | -6.57% [at 11.4 µM] (inactive) | 
COc1ccc2c3c([nH]c2c1)C(C)=NCC3 |  | 3.98 µM (active)
c1csc(CN2CCCC3(CCNCC3)C2)n1 | -11.9% (inactive) | 
C[N+]1(C)[C@@H]2CC[C@H]1CC(OC(=O)[C@@H](CO)c1ccccc1)C2 (some centres not stated) |  | inactive
COC(=O)C[C@](O)(CCCC(C)(C)O)C(=O)O[C@@H]1C(OC)=C[C@]23CCCN2CCc2cc4c(cc2[C@H]13)OCO4 | -0.399% (inactive) | 
CS(=N)(=O)CC[C@H](N)P(=O)(O)O (some centres not stated) | -6.15% [at 11.4 µM] (inactive) | 
COc1ccc(C2SCC(=O)Nc3c2c(C)nn3C2CCOC(C)(C)C2)cc1 (configuration not stated) | 6.24% (inactive) | 
COc1cc2c(cc1OC)[C@@]13CCN4CC5=CCO[C@H](CC(=O)O)[C@@H]([C@H]1N2)[C@H]5C[C@H]43 | -8.05% [at 11.4 µM] (inactive) | 
COC(=O)C(O)(c1c(C)[nH]c2ccccc12)C(F)(F)F (configuration not stated) | -14.7% (inactive) | 
CC(C)C[C@H](NP(=O)(O)O[C@@H]1O[C@@H](C)[C@@H](O)[C@@H](O)[C@H]1O)C(=O)N[C@@H](Cc1c[nH]c2ccccc12)C(=O)O | -2.19% (inactive) | 
CS(=O)(=O)Nc1ccc(Cc2noc(-c3ccc4[nH]cc(CCN)c4c3)n2)cc1 |  | 0.126 µM (active)
CC(C)n1cnc2c(C(=O)N[C@H]3CN4CCC3CC4)cc(Cl)cc21 | 3.65% (inactive) | 
CCCN(CCC)C1Cc2cc(OC)c(OC)cc2C1 |  | 25.1 µM (active) and inactive
O=C1NCN(c2ccccc2)C12CCN(CCCOc1ccc(F)cc1)CC2 |  | 0.158 µM (active)
NC(N)=NN=Cc1c(Cl)cccc1Cl |  | 10 µM (active)
Cc1cc(NC(=O)CCC(=O)N2CCC3(CC2)OCCO3)no1 | 4.64% (inactive) | 
CC1(C)CCC(C)(C)c2c1ccc(O)c2Cc1c(O)ccc2c1C(C)(C)CCC2(C)C | 4.74% [at 11.4 µM] (inactive) | 
O=[N+]([O-])c1cc(O)c(O)c([N+](=O)[O-])c1 | 5.33% (inactive) | 
Oc1ccc2c3c1O[C@H]1c4[nH]c5ccccc5c4C[C@]4(O)[C@H](C2)N(CC2CC2)CC[C@@]314 |  | 2.51 µM (active) and 631 nM (active)

Compound | activity, negative = inhibition | AC50
CN(C)c1ccc(NC(=O)CN2C(=O)CN=C(c3ccccc3)c3ccccc32)cc1 | -11.3% (inactive) | 
COc1ccc2c(c1)CN([C@H](C)[C@@H]1CC[C@@H]3[C@H]4CC[C@H]5C[C@@H](O)CC[C@@]5(C)[C@H]4CC[C@]31C)CO2 |  | 3.16 µM (active)
CN1C2CCC1/C(=C\c1ccccc1)C(=O)/C2=C\c1ccccc1 |  | 0.158 µM (active)
CC[C@@]1(O)C(=O)OCc2c1cc1n(c2=O)Cc2cc3c(NC(=O)CN)cccc3nc2-1 | 3.66% [at 11.4 µM] (inactive) | 
CCCCC/C=C\C/C=C\C/C=C\C/C=C\CCCC(=O)NCC(=O)O | 3.86% (inactive) | 
CCCN(CCC)[C@@H]1CCc2ccc(O)cc2C1 |  | 794 nM (active) and inactive
CC(=O)c1ccc2c(c1)N(CCCN(C)C)c1ccccc1S2 |  | 2.51 µM (active)
COCCNC(=S)N1C2CCC1CC(NC(=O)NC13CC4CC(CC(C4)C1)C3)C2 (configuration not stated) | 5.78% (inactive) | 
O=C(O)CN1CCN(CC(=O)O)CC(=O)[O][Hg][O]C(=O)C1 |  | 3.16 µM (active)
CC(=O)OCC1=C(C(=O)[O-])N2C(=O)[C@@H](NC(=O)CCC[C@@H](N)C(=O)[O-])[C@@H]2SC1.[Zn+2] | 1.63% (inactive) | 
Cc1cccc(N2C(=O)NC(=O)/C(=C\c3cnn(-c4ccccc4)c3)C2=O)c1 | 2.27% (inactive) | 
C[N+]1(C)CCO[C@@](O)(c2ccc(-c3ccc([C@]4(O)C[N+](C)(C)CCO4)cc3)cc2)C1 | -1.61% (inactive) | 
CCCCn1c(O)c(C(CC)=NCc2ccc(F)cc2)c(=O)[nH]c1=O | -4.9% (inactive) | 
NC(N)=NS(=O)(=O)c1ccc(N)cc1 | 4.32% [at 25.6 µM] (inactive) | 
COc1cc(/C=N/NC(=O)CN2CC(c3ccccc3)CC2=O)ccc1OC(=O)N(C)C (configuration not stated) | -1.46% (inactive) | 
CC1CN=C(Nc2cccc3ccccc23)S1 (configuration not stated) |  | 11.2 µM (active)
CC(O)(CS(=O)(=O)c1ccccc1)C(=O)Nc1cccc(C(F)(F)F)c1 (configuration not stated) | -1.04% (inactive) | 
CCCN(CCC)CCc1c[nH]c2ccc(C(N)=O)cc12 |  | 39.8 µM (active)
CN(C)CC/C=C1\c2ccccc2Sc2ccc(Cl)cc21 |  | 2.51 µM (active)
O=C(Nc1ccccc1)N1CCC2(CC1)CCN(C(=O)Oc1ccccc1)CC2 | -14.2% (inactive) | 
OC1(c2ccc(F)cc2)CCNC1 (configuration not stated) | -4.2% (inactive) | 
